Assay outcomes (PubChem BioAssay)
Rows were chosen to be rich in hits. Some 0.92% of all compounds tested hit in one or more screens of this group.
TDP1 inh – blocks human tyrosyl-DNA phosphodiesterase 1; Q9NUW8; recombinant TDP1, AlphaScreen DNA substrate cleavage; Potency, µM (titrated, usually from 130 µM), without a hit: top-dose activity change, negative = inhibition, hits mostly inhibitors; hit rate 0.28% among 350,000; AID 485290; further: nearly all actives have a fitted effect of over 40% in size
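AlphaScreen read-out: signal falls as enzyme removes the 3' tyrosine-FITC from a 5'-biotinylated DNA oligo (15 nM, 5 min, RT). Enzyme was E. coli-made recombinant Tdp1 at 1 nM, exposed to compound for 15 min beforehand; beads 10 ug/ml, 10 min.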
FEN1 inh – blocks human flap endonuclease 1 | Potency, µM (top dose mostly 114 µM), inactives show top-dose activity change, negative = inhibition, usual class: inhibitors | hit rate 0.35% among 390,000 | Recombinant FEN1 flap cleavage, fluorescence, 15 min | AID 588795 | P39748; further: nearly all actives have a fitted effect of over 65% in size
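Quantitative HTS format: each compound was titrated, incubated with 10 nM nuclease for 15 min at room temperature, then challenged with flap substrate at 50 nM final. Signal change over 15 min gave concentration–effect curves.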
BLM inh – inhibitors of human Bloom syndrome helicase BLM; Potency, µM (highest dose often 56.1 µM), for the others: at the top dose activity change, negative = inhibition, usual class: inhibitors; hit rate 0.2% among 350,000; P54132; recombinant BLM DNA unwinding, fluorescence dequenching;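 further: plate controls were vehicle for no effect and no enzyme for full effect; nearly all actives have a fitted effect of over 35% in size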
Target sequence (P54132 whole entry, looked up): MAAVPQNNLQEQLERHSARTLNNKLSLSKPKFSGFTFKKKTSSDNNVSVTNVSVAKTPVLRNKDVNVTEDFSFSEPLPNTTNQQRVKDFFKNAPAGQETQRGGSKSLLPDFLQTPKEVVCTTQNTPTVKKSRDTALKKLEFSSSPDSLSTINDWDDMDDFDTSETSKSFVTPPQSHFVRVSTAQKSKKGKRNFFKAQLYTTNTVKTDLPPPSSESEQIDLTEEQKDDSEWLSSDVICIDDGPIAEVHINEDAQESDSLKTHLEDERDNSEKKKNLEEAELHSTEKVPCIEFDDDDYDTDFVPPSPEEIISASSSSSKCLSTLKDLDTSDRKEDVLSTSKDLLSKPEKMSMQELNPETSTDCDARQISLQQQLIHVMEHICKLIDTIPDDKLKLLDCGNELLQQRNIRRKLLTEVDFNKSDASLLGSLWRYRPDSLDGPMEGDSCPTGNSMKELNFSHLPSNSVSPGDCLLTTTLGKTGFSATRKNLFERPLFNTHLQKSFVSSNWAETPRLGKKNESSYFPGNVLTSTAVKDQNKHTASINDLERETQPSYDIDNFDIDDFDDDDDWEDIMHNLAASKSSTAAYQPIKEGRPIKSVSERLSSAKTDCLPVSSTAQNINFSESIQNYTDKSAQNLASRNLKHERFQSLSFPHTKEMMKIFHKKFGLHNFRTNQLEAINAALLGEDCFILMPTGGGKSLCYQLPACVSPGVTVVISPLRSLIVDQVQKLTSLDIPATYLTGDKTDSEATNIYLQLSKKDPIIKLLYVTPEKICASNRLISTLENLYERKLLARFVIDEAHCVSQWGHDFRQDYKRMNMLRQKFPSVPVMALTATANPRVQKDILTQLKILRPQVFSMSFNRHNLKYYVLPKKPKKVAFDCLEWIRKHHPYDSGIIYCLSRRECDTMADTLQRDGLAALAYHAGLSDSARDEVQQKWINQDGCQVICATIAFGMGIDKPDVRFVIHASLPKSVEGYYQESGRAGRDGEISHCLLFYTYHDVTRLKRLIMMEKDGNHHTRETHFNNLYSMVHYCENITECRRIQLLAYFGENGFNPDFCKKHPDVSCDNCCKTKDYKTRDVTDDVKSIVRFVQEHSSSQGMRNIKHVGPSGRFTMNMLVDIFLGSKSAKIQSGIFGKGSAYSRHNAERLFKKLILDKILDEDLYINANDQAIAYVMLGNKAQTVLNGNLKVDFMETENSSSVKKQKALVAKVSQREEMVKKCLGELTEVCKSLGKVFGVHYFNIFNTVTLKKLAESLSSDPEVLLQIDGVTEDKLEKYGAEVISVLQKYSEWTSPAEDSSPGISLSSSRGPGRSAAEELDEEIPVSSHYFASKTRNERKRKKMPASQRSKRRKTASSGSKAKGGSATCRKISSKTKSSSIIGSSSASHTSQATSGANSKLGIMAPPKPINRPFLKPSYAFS
RECQ1 inh – inhibitors of human RECQ1 DNA helicase. P46063. Potency, µM (series often up to 57.3 µM), for the others: top-dose activity, negative = inhibition, actives largely listed as inhibitors. AID 2549. RECQ1 DNA unwinding, red fluorescence kinetic read. hit rate 0.54% among 240,000;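 further: plate controls were vehicle for no effect and no enzyme for full effect; nearly all actives have a fitted effect of over 30% in size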
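RECQ1T1 50 nM; forked duplex (20 bp + 30-nt ss tails) 200 nM, ATP 2 mM final; pH 8.0, 2 mM MgCl2, 2.5 ug/ml poly(dI-dC); 15 min compound preincubation; discontinuous kinetic read over 2 h at RT.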
APE1 inh – inhibitors of human APE1 endonuclease; Potency, µM (highest dose often 65.8 µM), for the others: top-dose activity change, negative = inhibition, most hits filed as inhibitors; P27695; recombinant APE1, TAMRA/BHQ-2 abasic DNA cleavage fluorescence; hit rate 0.35% among 350,000; AID 2517;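 further: plate controls were vehicle for no effect and reference inhibitor for full effect; nearly all actives have a fitted effect of over 55% in size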
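Measures dequenching upon AP-site incision of a 5'-TAMRA/3'-BHQ-2 THF-containing duplex, 50 nM; human APE1 0.75 nM after 15 min room-temperature exposure to compound; kinetic three-point read at one-minute spacing.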
Active calls of the source: *; i = inactive; ? = inconclusive; nt = no result given; [ ] = dose if it differs, or a comment. The call rests on the fitted dose curve; in most records, active means well fitted curve in the direction sought with a large enough effect; inconclusive means small, poorly fitted or top-dose-only effect, or another doubt; inactive means no such curve, though single readings can be large; an effect the other way counts as inactive or inconclusive. Unless noted, on the % scale 0 is the no-effect control and ±100 the full control effect; potency means the concentration at half of the fitted maximal effect.

SMILES | TDP1 inh | FEN1 inh | BLM inh | RECQ1 inh | APE1 inh
COc1ccccc1CNc1ncncc1-c1ccccc1C | 32µM* | nt | 5% | -13% | -5%
O=C(O)c1ccc(/C=N/NC(=O)c2cc3c(ccc4ccccc43)o2)cc1 | 40µM* | ? | -25% | nt | ?
O=C1C2CC=C(Cl)CC2C(=O)N1CCCCCCN1C(=O)C2CC=C(Cl)CC2C1=O (configuration not stated) | nt | -22% | ? | 28µM* | 32µM*
COc1ccc(C)cc1NS(=O)(=O)c1c(C(=O)N2CCCCCC2)c(C)n(C)c1C | 3% | 4% | -1% | nt | nt
CCc1c(C)sc2c1CCN(C(=O)Nc1cc(Cl)c(OC)cc1OC)C2c1ccccc1 (configuration not stated) | 6% | 1% | -8% | nt | nt
COC(=O)c1c(NC(=O)CCCOc2ccc(C)cc2)sc2c1C(C(=O)OC)CC2 (configuration not stated) | 1%[12.3 µM] | 79µM* | -10% | nt | nt
COc1ccc(-c2nn(-c3ccccc3)cc2/C=C2/SC(=S)N(CCC(=O)O)C2=O)cc1 | nt | 79µM* | -2% | nt | 17µM*
O=C1/C(=C\c2ccco2)SC(=S)N1Cc1ccccc1 | 8% | -4% | -22% | 32µM* | ?
CN(C)c1ccc(/C=C/c2ccc3ccccc3[n+]2[O-])cc1 | nt | -6% | nt | nt | nt
c1coc(-c2nc3ccccc3nc2-c2ccco2)c1 | nt | -28% | 16µM* | ? | -12%
N/C(=N\OC(=O)CCCc1ccccc1)c1ccccc1 | 56µM* | 12% | -3% | nt | 36%
COc1cc(OC)c(NC(=O)CCCn2nc(C)c3sc4ccccc4c3c2=O)cc1Cl | 0% | 35µM* | 3% | nt | nt
COc1ccc2c(c1O)C(=O)c1ccccc1C2=O | 8% | nt | 0% | -3% | 2%
CC(C)N1CCC(N2CCN(C3CCCC3)CC2CCO)CC1 (configuration not stated) | 0% | -4% | 3% | i | -2%
CN(C)CCOc1ncnc2c1oc1ccccc12 | 2% | 5% | 8% | 12% | -3%
O=C(NNC(=O)c1ccccc1Br)c1ccc2nc[nH]c2c1 | 11µM* | -25% | -20% | nt | ?
CO[C@H]1COC(=O)[C@@H](C)COC(=O)[C@@H](COCc2ccccc2)NC(=O)C/C=C\[C@H]1C | 6%[21 µM] | nt | -1%[12.4 µM] | i[11.5 µM] | ?
Cc1ccc(N)c(Cl)c1 | 5% | nt | -3% | -11% | 0%
CCn1c(=O)cc(OCC(=O)Nc2cc(OC)c(OC)c(OC)c2)c2ccccc21 | 0% | 6% | -6% | nt | nt
Cc1ccc(C(=O)Nc2ccc(C(=O)OCc3cc(=O)n4ccsc4n3)cc2)cc1 | 22µM* | 14% | -11% | nt | 15%
O=C(CSc1ncc(S(=O)(=O)c2ccc(Cl)cc2)c(=O)[nH]1)Nc1cccc(C(F)(F)F)c1 | 0% | 0% | -5% | nt | nt
CCCN(C(=O)c1cc(C)ccc1C)c1c(N)n(Cc2ccccc2)c(=O)[nH]c1=O | 0% | 11% | nt | nt | 16%
N#C/C(=C\c1c[nH]c2ccccc12)C(=O)c1ccc(O)c(O)c1 | 17%[56.1 µM] | 3.4µM* | nt | 11µM* | ?
Cn1cccc1CC(=O)N/N=C\c1c2ccccc2cc2ccccc12 | 10% | -11% | -5% | -21% | -8%
Cc1ccc(CCNc2nc3ccccc3c3nc(-c4ccccc4)nn23)cc1 | -1% | 3% | -3% | nt | nt
SMILES | TDP1 inh | FEN1 inh | BLM inh | RECQ1 inh | APE1 inh
CC(=O)Nc1ccc(N/C=C/C(=O)c2ccc(Cl)cc2)cc1 | 32µM* | 1% | -13% | nt | 21%
Cc1ccc(C(=O)NCC(=O)OC(C(=O)Nc2cc(C(F)(F)F)ccc2Cl)c2ccccc2)cc1 (configuration not stated) | -1% | nt | nt | nt | nt
Oc1ccccc1C1C=C(c2ccc3c(c2)OCO3)NC(c2ccc(Br)cc2)N1 (configuration not stated) | 2% | 2% | nt | nt | nt
O=C(O)c1cc(-c2ccc(/C=C3\NC(=O)N(c4ccc(Cl)cc4)C3=O)o2)ccc1Cl | 6.3µM* | ? | 52% | ? | 25µM*
N#CC1(C#N)C(c2ccccc2)OC23CCCCC2C1(C#N)C(=N)O3 (configuration not stated) | -2% | -7% | -5% | 13µM* | -2%
O=C(O)C1CCCCC1C(=O)Nc1cccc(Br)c1 (configuration not stated) | 2.8µM* | -6% | nt | nt | 0.47µM*
Cn1c(C=O)c(C#Cc2ccccc2)c2ccccc21 | 20µM* | 5% | nt | nt | 8%
CCOc1cc(/C=N/N=C2/NC(=O)C(CC(=O)O)S2)ccc1OCc1ccc(Cl)cc1Cl (configuration not stated) | 20µM* | ? | -7% | i | ?
COc1ccc(/C=C/c2cc[n+](C)c3ccccc23)cc1OC | nt | 45µM* | nt | nt | nt
C#CCOCCOCCOCCNc1nc(N2CCN(C(=O)CCCCCCCCCCNC(=O)[C@H](CO)n3cc(CCCSC)nn3)CC2)nc(N2CCN(C(=O)CCCCCCCCCCNC(=O)[C@H](CCCN=C(N)N)n3cc(C[C@@H](C)CC)nn3)CC2)n1 | 11% | 22µM* | nt | nt | ?
CCN(Cc1cccc(S(=O)(=O)O)c1)c1ccc(C(=C2C=CC(=[N+](CC)Cc3cccc(S(=O)(=O)O)c3)C=C2)c2ccccc2S(=O)(=O)[O-])cc1 | nt | 32µM* | nt | nt | nt
C[N+](C)(C)CC(=O)N/N=C/c1c2ccccc2cc2ccccc12 | 0% | 50µM* | 91% | nt | ?
CC1(C)CC(=O)C2=C(C1)OC(N)=C(C#N)[C@@H]2c1ccccc1[N+](=O)[O-] | 71µM* | 4% | -5% | -7% | -3%
O=C(COC(=O)c1ccc(OC(F)(F)F)cc1)Nc1ncccn1 | 22µM* | -1% | nt | nt | ?
COc1ccc(-c2nc3ccc(NC(C)=O)cc3c(=O)n2Cc2cccc(Cl)c2)cc1COc1ccc(NC(C)=O)cc1 | -9% | 79µM* | nt | nt | nt
COc1cc2c(NC3CCN(C(C)C)CC3)nc(N3CCCN(C)CC3)nc2cc1OCCCN1CCCC1 | nt | 22µM* | nt | nt | nt
COc1ccccc1CNc1nc(-c2ccccc2OC)nc2ccccc12 | nt | nt | 52% | 1% | 15%
Cc1cc(C)cc(O)c1 | 12% | nt | nt | 0% | 2%
CCCn1c(N)c(C(=O)CSc2nc3ncc(Cl)cc3[nH]2)c(=O)n(C)c1=O | 28µM* | 1% | nt | nt | ?
COc1ccc(-c2cc3nc(C)c(CCC(=O)N4CCN(c5cc(C)ccc5C)CC4)c(C)n3n2)c(OC)c1 | 5% | -3% | -18% | nt | nt
O=C(O)C1(C(=O)O)CCC1.[NH2-].[NH2-].[Pt+2] | 23% | nt | -6% | -28% | 11µM*
O=c1oc2ccc(NS(=O)(=O)c3cccc4cccnc34)cc2s1 | nt | -14% | -2% | nt | 8%[12.4 µM]
N/C(=N\OC(=O)CCCc1ccccc1)c1cccnc1 | -4% | 7% | -2% | -2% | -1%
